# Test results: PubChem BioAssay (Tox21)
# Unmarked numbers belong to inactive results. Inconclusive results are not listed. Activity calls are given as the source filed them. Unless noted, calls follow the shape of the full dose curve.
# Molecular target: Nuclear receptor subfamily 1 group I member 2 (Homo sapiens) (UniProt O75469)
# Test: Human pregnane X receptor (PXR) small molecule agonists, qHTS assay (AID 1346982; active = well fitted curve in the direction sought with a large enough effect in the repeat runs; an effect the other way counts as inactive or inconclusive; also: nearly all actives have a fitted effect of over 35% in size; also: potency is read from the fitted curve at half-maximal effect)
# Conditions: PXR-Luc HepG2, CYP3A4 luciferase reporter, 24 h; series mostly up to 92.4 µM; activation: at the top concentration
# Method in brief: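 Agonist mode: luminescence from ONE-Glo after 24 h compound exposure at 37C in HepG2 cells carrying hPXR-responsive CYP3A4 luciferase, plated in charcoal-stripped serum medium 5 h beforehand.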
# % is scaled to controls: 0 for no effect and ±100 for the full control effect.
# Nuclear receptor subfamily 1 group I member 2 (Homo sapiens), sequence (O75469 whole entry, looked up): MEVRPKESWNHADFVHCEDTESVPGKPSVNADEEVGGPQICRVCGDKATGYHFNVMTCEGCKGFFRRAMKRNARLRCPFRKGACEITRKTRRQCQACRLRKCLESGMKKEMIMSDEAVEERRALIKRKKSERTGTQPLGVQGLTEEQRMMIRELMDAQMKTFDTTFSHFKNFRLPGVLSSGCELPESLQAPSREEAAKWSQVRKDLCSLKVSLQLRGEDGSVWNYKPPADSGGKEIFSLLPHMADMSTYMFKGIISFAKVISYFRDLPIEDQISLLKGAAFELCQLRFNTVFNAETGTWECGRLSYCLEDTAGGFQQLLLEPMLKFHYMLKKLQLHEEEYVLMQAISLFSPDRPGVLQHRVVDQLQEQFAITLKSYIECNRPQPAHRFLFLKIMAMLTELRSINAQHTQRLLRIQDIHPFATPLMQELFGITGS
Structure (SMILES),activation [%],Potency
CCCCCCCCCC[N+](C)(C)CCCCCCCCCC,-34.6,–
O=C1c2ccccc2C(=O)C1C(=O)C(c1ccccc1)c1ccc(Cl)cc1 (stereo not given),–,19.3 µM (active)
[CH3][Hg][Cl],-28.8,–
COC(=O)N(C(=O)N1CO[C@@]2(C(=O)OC)Cc3cc(Cl)ccc3C2=N1)c1ccc(OC(F)(F)F)cc1,–,1.67 µM (active)

# Molecular target: Nuclear receptor subfamily 1 group I member 2 (Rattus norvegicus) (UniProt Q9R1A7)
# Test: Rat pregnane X receptor (rPXR) activation by small molecules, qHTS assay (AID 1346983; active = well fitted curve in the direction sought with a large enough effect in the repeat runs; an effect the other way counts as inactive or inconclusive; also: nearly all actives have a fitted effect of over 20% in size; also: potency is read from the fitted curve at half-maximal effect)
# Conditions: rPXR luciferase reporter cells, One-Glo luminescence, 24 h; max activation: active compounds read high
# Method in brief: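 Cell-based rPXR luciferase reporter assay, 2,000 cells per well, rested 5hr at 37 C before compound addition in DMSO, then 24 hr at 37 C. One-Glo reagent was added and luminescence read after 30 min at room temperature.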
# Nuclear receptor subfamily 1 group I member 2 (Rattus norvegicus), sequence (Q9R1A7 whole entry, looked up): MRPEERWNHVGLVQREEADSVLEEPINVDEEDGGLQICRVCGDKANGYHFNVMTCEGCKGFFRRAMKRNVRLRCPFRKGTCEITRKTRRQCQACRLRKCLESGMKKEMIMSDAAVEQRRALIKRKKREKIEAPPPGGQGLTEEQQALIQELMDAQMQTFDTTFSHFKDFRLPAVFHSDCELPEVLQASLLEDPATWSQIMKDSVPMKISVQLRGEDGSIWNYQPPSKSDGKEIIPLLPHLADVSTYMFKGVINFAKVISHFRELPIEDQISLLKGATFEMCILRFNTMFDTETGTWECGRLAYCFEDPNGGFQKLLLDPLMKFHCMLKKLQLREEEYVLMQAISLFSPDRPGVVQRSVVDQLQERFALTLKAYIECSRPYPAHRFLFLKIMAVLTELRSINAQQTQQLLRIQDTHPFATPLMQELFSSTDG
Structure (SMILES),max activation [%],Potency
CC(=O)O[C@H]1CC[C@@]2(C)C(=CC[C@@H]3[C@@H]2CC[C@]2(C)C(=O)CC[C@@H]32)C1,-1.42,–
Clc1ccc(CO/N=C(\Cn2ccnc2)c2ccc(Cl)cc2Cl)c(Cl)c1,–,25.1 µM (active)
CC1CCC(C(C)C)C(OC(=O)c2ccccc2N)C1 (stereo not given),13.1,–
CCCCCCCCCC[N+](C)(C)CCCCCCCCCC,-13.5,–
O=c1[nH]c2ccccc2n1CCCN1CCC(n2c(=O)[nH]c3cc(Cl)ccc32)CC1,-1.24,–

# Molecular target: Nuclear receptor subfamily 1 group I member 2 (Homo sapiens) (UniProt O75469)
# Test: CYP3A4 induction through human pregnane X receptor (PXR) by small molecules, qHTS assay (AID 1346984; active = well fitted curve in the direction sought with a large enough effect in the repeat runs; an effect the other way counts as inactive or inconclusive; also: nearly all actives have a fitted effect of over 40% in size)
# Conditions: DPX-2 HepG2 PXR, CYP3A4-luciferin luminescence, 24 h; series mostly up to 46.1 µM; activation: at the top concentration
# Method in brief: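 Read-out is luminescence after One-Glo addition, following a 3 hr, 37C incubation with Luciferin-IPA CYP3A4 substrate (3uM final). Before that, compounds were on DPX-2 cells (HepG2 co-transfected with PXR element plus CYP3A4-promoter luciferase) for 24 hr at 37C.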
row,Structure (SMILES),activation
1,CC(=O)O[C@H]1CC[C@@]2(C)C(=CC[C@@H]3[C@@H]2CC[C@]2(C)C(=O)CC[C@@H]32)C1,-0.435% [at 20.6 µM]
2,Clc1ccc(CO/N=C(\Cn2ccnc2)c2ccc(Cl)cc2Cl)c(Cl)c1,-23%
3,CC1CCC(C(C)C)C(OC(=O)c2ccccc2N)C1 (stereo not given),23.8%
4,CCCCCCCCCC[N+](C)(C)CCCCCCCCCC,-9.83%

# Molecular target: Nuclear receptor subfamily 1 group I member 2 (Homo sapiens) (UniProt O75469)
# Test: Human pregnane X receptor (PXR) activation by small molecules, qHTS assay (AID 1346985; active = well fitted curve in the direction sought with a large enough effect in the repeat runs; an effect the other way counts as inactive or inconclusive; also: nearly all actives have a fitted effect of over 40% in size; also: potency is read from the fitted curve at half-maximal effect)
# Conditions: DPX-2 HepG2 CYP3A4-luciferase, 24 h; series mostly up to 38.3 µM; activation: at the top concentration
# Method in brief: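 DPX-2 cells (HepG2 co-transfected with a PXR response element and a CYP3A4-promoter luciferase construct) were seeded at 2,000 per well, rested 5 hr at 37C, then exposed to DMSO-dissolved compounds for 24 hr. Activation was read as luciferase luminescence.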
Structure (SMILES),activation,Potency
CC(=O)O[C@H]1CC[C@@]2(C)C(=CC[C@@H]3[C@@H]2CC[C@]2(C)C(=O)CC[C@@H]32)C1,8.03% [at 17.1 µM],–
Clc1ccc(CO/N=C(\Cn2ccnc2)c2ccc(Cl)cc2Cl)c(Cl)c1,–,1.41 µM (active)
CCCCCCCCCC[N+](C)(C)CCCCCCCCCC,-0.249%,–

# Molecular target: Acetylcholinesterase (Homo sapiens) (UniProt P22303)
# Test: Acetylcholinesterase (AChE) small molecule antagonists: colormetric cell-based qHTS assay (AID 1347395); also: nearly all actives have a fitted effect of over 30% in size
# Conditions: SH-SY5Y cells AChE activity, colorimetric (Ellman); series mostly up to 115 µM; activity, negative = inhibition: at the top concentration
# Method in brief: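 SH-SY5Y cells attached overnight, exposed to compound 30 min at 37 C, then given DTNB/acetylthiocholine; after 90 min at 37 C, colorimetric thiocholine read gives cellular AChE activity.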
# Acetylcholinesterase (Homo sapiens), sequence (P22303 whole entry, looked up): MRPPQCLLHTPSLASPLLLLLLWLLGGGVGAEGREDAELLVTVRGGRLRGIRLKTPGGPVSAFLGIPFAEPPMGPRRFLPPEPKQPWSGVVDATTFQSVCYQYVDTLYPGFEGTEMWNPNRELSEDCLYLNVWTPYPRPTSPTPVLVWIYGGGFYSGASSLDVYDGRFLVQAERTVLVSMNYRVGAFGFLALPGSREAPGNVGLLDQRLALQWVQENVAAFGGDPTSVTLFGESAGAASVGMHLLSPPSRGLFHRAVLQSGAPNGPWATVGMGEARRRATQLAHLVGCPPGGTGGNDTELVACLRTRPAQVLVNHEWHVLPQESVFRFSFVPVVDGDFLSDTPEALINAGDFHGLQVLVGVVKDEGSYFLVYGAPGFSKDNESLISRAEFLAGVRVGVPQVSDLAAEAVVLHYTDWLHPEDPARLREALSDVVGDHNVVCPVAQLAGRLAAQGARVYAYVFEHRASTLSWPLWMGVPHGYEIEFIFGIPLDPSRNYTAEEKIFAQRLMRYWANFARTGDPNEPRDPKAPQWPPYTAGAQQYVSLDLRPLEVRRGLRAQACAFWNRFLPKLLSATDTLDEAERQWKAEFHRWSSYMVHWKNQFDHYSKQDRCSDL
Structure (SMILES),"activity, negative = inhibition",Potency
CCCCOP(=O)(CCCC)OCCCC,-0.0667%,–
CC(=O)O[C@H]1CC[C@@]2(C)C(=CC[C@@H]3[C@@H]2CC[C@]2(C)C(=O)CC[C@@H]32)C1,0.511%,–
CC1(C)CN=C(NN=C(/C=C/c2ccc(C(F)(F)F)cc2)/C=C/c2ccc(C(F)(F)F)cc2)NC1,13.4%,–
CN(C)C1CSSSC1,4.15%,–
CCN(CC)c1c([N+](=O)[O-])cc(C(F)(F)F)c(N)c1[N+](=O)[O-],-5.64%,–
ClC1=C(Cl)C2(Cl)C3C(Cl)C(Cl)CC3C1(Cl)C2(Cl)Cl (stereo not given),–,inactive
Fc1ccc(Oc2ccnc3cc(Cl)cc(Cl)c23)cc1,-2.41%,–
C=CCC1=C(C)C(OC(=O)C2C(C=C(C)C)C2(C)C)CC1=O (stereo not given),1.65%,–
NC(=O)CCl,0.194%,–
CC(C)(C)C(O)C(Oc1ccc(-c2ccccc2)cc1)n1cncn1 (stereo not given),-1.05%,–
O=C(Nc1ccc2[nH]ccc2c1)c1cc2cc(F)ccc2n1Cc1cccc(F)c1,6.22%,–
CC(C)(c1ccc(O)c(-c2ccccc2)c1)c1ccc(O)c(-c2ccccc2)c1,0.485%,–
Clc1ccc(CO/N=C(\Cn2ccnc2)c2ccc(Cl)cc2Cl)c(Cl)c1,-4.78% [at 52.9 µM],–
N#Cc1ccc(O)cc1,-9.45%,–
c1cc[c]([Sb]([c]2ccccc2)[c]2ccccc2)cc1,3.56%,–
O=C(O)C1C2CCC(O2)C1C(=O)O (stereo not given),–,inactive
ClC1=C(Cl)[C@]2(Cl)[C@@H]3[C@@H]4C[C@@H]([C@H]5O[C@@H]45)[C@@H]3[C@@]1(Cl)C2(Cl)Cl,-2.98%,–

Structure (SMILES),"activity, negative = inhibition",Potency
CCCCN(CCCC)C(=S)[S-].CCCCN(CCCC)C(=S)[S-].[Zn+2],-8.08%,–
CC(=O)c1cc(C(C)(C)C)cc2c1CCC2(C)C,2.49%,–
O=c1c(C2CC(c3ccc(-c4ccc(Br)cc4)cc3)Cc3ccccc32)c(O)sc2ccccc12 (stereo not given),1.77% [at 52.9 µM],–
CC(C)Oc1cccc(NC(=O)c2ccccc2C(F)(F)F)c1,-5.2%,–
OC(Cc1ccccc1Cl)(Cn1cncn1)C1(Cl)CC1 (stereo not given),1.03%,–
CC(C)(C)OO,-2.44%,–
CC1CCC(C(C)C)C(OC(=O)c2ccccc2N)C1 (stereo not given),-1.56%,–
CCCOCC(=Nc1ccc(Cl)cc1C(F)(F)F)n1ccnc1,-0.611%,–
Clc1ccc(-c2ccc(Cl)c(Cl)c2Cl)c(Cl)c1Cl,3.17%,–
Clc1ccc(-c2ccccc2)cc1,0.388%,–
CCN,-0.147%,–
O=C1NCN(c2ccccc2)C12CCN(CC1COc3ccccc3O1)CC2 (stereo not given),1.02% [at 52.9 µM],–
O=C1c2ccccc2C(=O)C1C(=O)C(c1ccccc1)c1ccc(Cl)cc1 (stereo not given),0.312%,–
CCS(=O)(=O)c1cccnc1S(=O)(=O)NC(=O)Nc1nc(OC)cc(OC)n1,2.46%,–
[CH3][Hg][Cl],-1.02%,–
COC(=O)N(C(=O)N1CO[C@@]2(C(=O)OC)Cc3cc(Cl)ccc3C2=N1)c1ccc(OC(F)(F)F)cc1,8.54%,–

# Molecular target: Acetylcholinesterase (Homo sapiens) (UniProt P22303)
# Test: Acetylcholinesterase (AChE) small molecule antagonists: enzyme-based qHTS assay (AID 1347397); also: nearly all actives have a fitted effect of over 55% in size; also: potency is read from the fitted curve at half-maximal effect
# Conditions: Potency: AChE enzyme activity inhibition; series mostly up to 115 µM; activity change, negative = inhibition: at the top concentration
# Method in brief: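 Tox21 library chemicals are tested in qHTS format against recombinant human AChE. The enzyme, dispensed at 50 mU/mL, sits with compound for 30 min at room temperature. A DTNB–acetylthiocholine cocktail follows, and colour is read after 10 min.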
Structure (SMILES),"activity change, negative = inhibition",Potency
CCCCOP(=O)(CCCC)OCCCC,1.63%,–
CC(=O)O[C@H]1CC[C@@]2(C)C(=CC[C@@H]3[C@@H]2CC[C@]2(C)C(=O)CC[C@@H]32)C1,-5.98%,–
CC(C)(C)C(O)/C(=C\c1ccc(Cl)cc1Cl)n1cncn1 (stereo not given),-3.29%,–
Oc1ccc(C2(c3ccc(O)cc3)c3ccccc3-c3ccccc32)cc1,–,39.9 µM (active)
CC1(C)CN=C(NN=C(/C=C/c2ccc(C(F)(F)F)cc2)/C=C/c2ccc(C(F)(F)F)cc2)NC1,6.54%,–
CN(C)C1CSSSC1,-2.93%,–
CCN(CC)c1c([N+](=O)[O-])cc(C(F)(F)F)c(N)c1[N+](=O)[O-],1.16%,–
ClC1=C(Cl)C2(Cl)C3C(Cl)C(Cl)CC3C1(Cl)C2(Cl)Cl (stereo not given),–,inactive
Fc1ccc(Oc2ccnc3cc(Cl)cc(Cl)c23)cc1,-1.57%,–
C=CCC1=C(C)C(OC(=O)C2C(C=C(C)C)C2(C)C)CC1=O (stereo not given),-6.97%,–
NC(=O)CCl,0%,–
CC(C)(C)C(O)C(Oc1ccc(-c2ccccc2)cc1)n1cncn1 (stereo not given),1.78%,–
O=C(Nc1ccc2[nH]ccc2c1)c1cc2cc(F)ccc2n1Cc1cccc(F)c1,0.13%,–
N#CSCSC#N,-14.2%,–
CC(C)(c1ccc(O)c(-c2ccccc2)c1)c1ccc(O)c(-c2ccccc2)c1,–,17.8 µM (active)
N#Cc1ccc(O)cc1,-1.09%,–
c1cc[c]([Sb]([c]2ccccc2)[c]2ccccc2)cc1,0.545%,–
O=C(O)C1C2CCC(O2)C1C(=O)O (stereo not given),–,inactive

Structure (SMILES),"activity change, negative = inhibition",Potency
ClC1=C(Cl)[C@]2(Cl)[C@@H]3[C@@H]4C[C@@H]([C@H]5O[C@@H]45)[C@@H]3[C@@]1(Cl)C2(Cl)Cl,-6.22%,–
CCCCN(CCCC)C(=S)[S-].CCCCN(CCCC)C(=S)[S-].[Zn+2],-8.91%,–
CC(=O)c1cc(C(C)(C)C)cc2c1CCC2(C)C,-0.0476%,–
O=c1c(C2CC(c3ccc(-c4ccc(Br)cc4)cc3)Cc3ccccc32)c(O)sc2ccccc12 (stereo not given),-19.2% [at 53 µM],–
CC(C)Oc1cccc(NC(=O)c2ccccc2C(F)(F)F)c1,-2.9%,–
OC(Cc1ccccc1Cl)(Cn1cncn1)C1(Cl)CC1 (stereo not given),0.954%,–
CC(C)(C)OO,0%,–
CC1CCC(C(C)C)C(OC(=O)c2ccccc2N)C1 (stereo not given),-7.23%,–
CCCOCC(=Nc1ccc(Cl)cc1C(F)(F)F)n1ccnc1,-6.71%,–
Clc1ccc(-c2ccc(Cl)c(Cl)c2Cl)c(Cl)c1Cl,0.273%,–
Clc1ccc(-c2ccccc2)cc1,-0.13%,–
CCN,-0.224%,–
O=C1NCN(c2ccccc2)C12CCN(CC1COc3ccccc3O1)CC2 (stereo not given),3.33% [at 53 µM],–
CCCCCCCCCC[N+](C)(C)CCCCCCCCCC,–,31.7 µM (active)
O=C1c2ccccc2C(=O)C1C(=O)C(c1ccccc1)c1ccc(Cl)cc1 (stereo not given),0.401%,–
CCS(=O)(=O)c1cccnc1S(=O)(=O)NC(=O)Nc1nc(OC)cc(OC)n1,0.168%,–
[CH3][Hg][Cl],-0.13%,–
COC(=O)N(C(=O)N1CO[C@@]2(C(=O)OC)Cc3cc(Cl)ccc3C2=N1)c1ccc(OC(F)(F)F)cc1,-1.71%,–
